Data reported in PubChem BioAssay.
Calls of active or inactive are those of the source. No rule for the calls is given here.

Target: Pantothenate synthetase (Mycobacterium tuberculosis (strain ATCC 25618 / H37Rv)) (UniProt P9WIL5)
Assay: Recombinant Mtb pantothenate synthetase (PanC) inhibitors, coupled enzyme, confirmatory (AID 375);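 also: 0% = full reaction with vehicle and 100% = no enzyme background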
Settings: coupled enzyme assay; at 10 µM, hits give high values

Sequence of Pantothenate synthetase (Mycobacterium tuberculosis (strain ATCC 25618 / H37Rv)) (P9WIL5 whole entry, looked up): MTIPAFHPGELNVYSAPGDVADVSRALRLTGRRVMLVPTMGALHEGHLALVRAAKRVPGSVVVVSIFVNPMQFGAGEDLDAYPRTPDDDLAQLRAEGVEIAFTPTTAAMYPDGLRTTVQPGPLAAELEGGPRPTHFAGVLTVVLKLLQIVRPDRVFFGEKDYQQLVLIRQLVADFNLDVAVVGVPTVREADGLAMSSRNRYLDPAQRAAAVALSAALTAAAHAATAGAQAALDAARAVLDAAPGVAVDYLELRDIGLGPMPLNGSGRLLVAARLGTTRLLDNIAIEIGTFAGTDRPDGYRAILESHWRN

SMILES	inhibition
Cn1nc(C(=O)NC2CCCCCC2)ccc1=O	0% (inactive)
COc1ccc(C2C(C(C)=O)=C(C)N=c3s/c(=C\c4ccc5c(c4)OCO5)c(=O)n32)c(OC)c1 (stereo not given)	0% (inactive)
C=CCn1c(SCC(=O)NCC2CCCO2)nc2scc(-c3ccco3)c2c1=O (stereo not given)	5% (inactive)
CCOC(=O)c1sc(NC(=O)C2CC=CCC2C(=O)O)nc1C (stereo not given)	3% (inactive)
N#CC1=C(SCC(=O)c2cc3ccccc3oc2=O)NC(=O)C(C#N)C12CCCC2 (stereo not given)	0% (inactive)
Cc1ccc(C(=O)N2CCN(C(=O)c3ccc(C)c(C)c3)C(C)C2)cc1C (stereo not given)	7% (inactive)
CCOC(=O)N1CCC(N2C(=O)c3ccccc3C2Nc2cccnc2)CC1 (stereo not given)	4% (inactive)
O=C(Nc1ccc(S(=O)(=O)N2CCc3ccccc32)cc1)c1ccc2c(c1)OCO2	0% (inactive)
CCNC(=O)CC(=O)Nc1ccccc1C(=O)O	0% (inactive)
Cc1ccc(S(=O)(=O)NCCCCC(NC(=O)OC(C)(C)C)C(=O)O)cc1 (stereo not given) (tested in a mixture with another compound)	0% (inactive)
CCN(CC)c1ccc(-c2c(C#N)c(N)nc(OC)c2C#N)cc1	0% (inactive)
Cc1oc2c(c1C(=O)NCc1ccccc1)CCCC2	0% (inactive)
c1ccc2c(c1)CC(N1CCCCC1)c1ccccc1N2 (stereo not given)	0% (inactive)
O=C(CN1C(=O)c2cccc3cccc1c23)Nc1ccccc1C(=O)NCc1ccco1	0% (inactive)
Cc1[nH]nc2c1C(=O)CCC2	0% (inactive)
COc1ccccc1-n1c(=O)[nH]c2c(C(N)=O)nc(CC(C)C)nc21	0% (inactive)
CCOC(=O)N1CCC(NC(=O)c2ccc(OC)c(CN3CC(=O)N4CCCC4C3=O)c2)CC1 (stereo not given)	0% (inactive)
O=S(=O)(Nc1ccc(Cc2ccncc2)cc1)N1CCCC1	0% (inactive)
Cn1cccc1Cc1nnc(SCC(=O)Nc2ccccc2F)n1CCc1ccccc1	0% (inactive)
FC(F)(F)COc1nc(N2CCCCC2)nc(N2CCNCC2)n1	4% (inactive)

SMILES	inhibition
COc1cccc(N2CCN(CC(=O)NCc3cccs3)CC2)c1	3% (inactive)
COc1ccc(CN2C(=O)CN=C2Nc2ccc(C)cc2C)cc1	6% (inactive)
COc1cccc(NC(=O)COC(=O)c2ccco2)c1	0% (inactive)
Cc1ccccc1CSc1nnc(C)c(=O)[nH]1	0% (inactive)
O=C(Nc1ccncc1)c1cc2ccccc2o1	3% (inactive)
CCN(CC)CCCNC1CCS(=O)(=O)C1 (stereo not given)	1% (inactive)
c1ccc(-c2cn3c4c(sc3n2)CCCC4)cc1	3% (inactive)
CCOc1ccc(C2C(C#N)=C(N)Oc3cc(C)n(Cc4ccco4)c(=O)c32)cc1OC (stereo not given)	2% (inactive)
[O-][n+]1onc2c1CCc1nnc(-c3ccccc3)cc1-2	0% (inactive)
O=C(c1ccco1)N1CCN(C(=O)c2ccc(Cn3cc(Br)cn3)o2)CC1	4% (inactive)
Cc1cc(=O)n(CC(C)C)c(O)c1C#N	0% (inactive)
CCC(Sc1ccc(C(=O)O)cc1)C(=O)O (stereo not given)	2% (inactive)
COC(=O)c1onc(C(=O)c2ccccc2)c1C(=O)OC	0% (inactive)
COc1ccc(C(CNC(=O)CN2C(=O)NC3(CC(C)CC(C)(C)C3)C2=O)N2CCOCC2)cc1 (stereo not given)	4% (inactive)
COc1ccccc1Cn1nnc2c(=O)[nH]c(C3CCN(C(=O)c4ccccc4Cl)CC3)nc21	0% (inactive)
COc1cccc(NS(=O)(=O)c2ccc3[nH]cc(C(=O)NC4CC4)c(=O)c3c2)c1	2% (inactive)
CCOC(=O)N1CCN(S(=O)(=O)c2ccc(Br)s2)CC1	11% (inactive)
COc1ccc(CCNS(=O)(=O)c2ccc3c(c2)OCCO3)cc1	0% (inactive)
CCSc1nnc(NC(=O)c2nn(C(C)C)c(=O)c3ccccc23)s1	1% (inactive)
COC(=O)N1CC(c2ccccc2)CC1=O (stereo not given)	4% (inactive)
